Screening data from PubChem.
C diff HTS – blocks growth of Clostridium difficile; Clostridium difficile clinical isolate growth, OD600, 24 h; hits give low values; growth activity, negative = inhibition, % at 16 µg/mL (by protocol); 86,000 compounds, 0.25% hits; AID 1259249;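 active means mean growth activity at or below -80% and every replicate also at or below -80%; inconclusive means mean at or below -80% but some replicate above -80%; inactive means mean growth activity above -80%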;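 further: 0% = DMSO wells and -100% = levofloxacin 16 µg/mL wells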
T cruzi growth-1 – T. cruzi proliferation inhibition; T. cruzi beta-gal in NIH3T3, GalScreen luminescence, 90 h; inhibition, % at 8.34 µM; 77,000 compounds, 5.9% hits;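 active means mean inhibition above about 93%, with at least 55% of replicates each passing it, limit read from the data, passing the limit was not always enough; inconclusive means only one of those two conditions holds; inactive means neither condition holds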
Pf Dd2 inh – inhibitors of Plasmodium falciparum Dd2 growth. P. falciparum Dd2 growth, SYBR Green, 72 h; hits give low values. activity change, % at 10 µM. 94,000 compounds, 2.3% hits; in the data active means activity change below about -80%; inconclusive means no clear call, values can overlap the other calls
T cruzi growth-2 – blocks T. cruzi growth in NIH3T3 host cells | shares compounds with T cruzi growth-1 | T. cruzi beta-gal in NIH3T3, GalScreen luminescence, 90 h | inhibition, % at 8.35 µM | 5,600 compounds, 72% hits | AID 651739;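 active means mean replicate inhibition above about 95% and at least 55% of replicates individually reaching it, limit read from the data; inconclusive means only one of the two criteria is met; inactive means neither criterion is met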
T cruzi growth-3 – Trypanosoma cruzi proliferation inhibition; shares compounds with T cruzi growth-1; T. cruzi beta-gal in NIH3T3, GalScreen luminescence, 90 h; inhibition, % at 2.09 µM; 5,600 compounds, 21% hits; AID 651740;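 active means mean inhibition above about 95%, with at least 55% of replicates also reaching it, limit read from the data; inconclusive means meets just one of the two conditions; inactive means meets neither condition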;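 further: plate controls were neutral control median for no effect and positive control median for full effect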
NIH3T3 tox – kills mouse NIH/3T3 fibroblasts; shares compounds with T cruzi growth-1; NIH/3T3 viability, CellTiter-Glo ATP luminescence, 90 h; cytotoxicity (signal decrease), % at 8.35 µM; 5,600 compounds, 14% hits;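 active means mean signal decrease across replicates above about 35% based on untreated-well scatter, with enough replicates individually passing, limit read from the data; inconclusive means no rule stated though some were filed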;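 further: 0% = median of neutral control wells and 100% = median of positive control wells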
3T3 cytotox 2 – cytotoxicity in mouse NIH/3T3 fibroblasts; shares compounds with T cruzi growth-1; NIH/3T3 viability, CellTiter-Glo ATP luminescence, 90 h; inhibition, % at 24.9 µM; 5,600 compounds, 56% hits;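 active means mean loss of cell viability signal at or above a set limit, and enough replicates individually reaching it; inconclusive means meets only the mean limit or only the replicate share; inactive means meets neither condition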;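 further: 0% = median of neutral control wells and 100% = median of positive control wells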
* hit, by the source's call; u = inconclusive; x = not tested or not shown; + = active, no number; ! = not active in a repeat. This is a sample that favours compounds with a hit; in the whole collection about 6.8% have one here.

SMILES	C diff HTS	T cruzi growth-1	Pf Dd2 inh	T cruzi growth-2	T cruzi growth-3	NIH3T3 tox	3T3 cytotox 2
Cc1ccc(S(=O)(=O)Nc2ccc3c(c2)C(=O)N([C@H](C)CO)C[C@H](C)[C@@H](CN(C)C(=O)Nc2ccc(C(F)(F)F)cc2)OCCCC[C@H](C)O3)cc1	-3	109*	-50	105*	113*	4	11
COc1cccc(S(=O)(=O)N(C)C[C@@H]2Oc3ncc(C#CC(C)C)cc3C(=O)N([C@H](C)CO)C[C@H]2C)c1	1	88	-37	x	x	x	x
COc1ccc(S(=O)(=O)N(C)C[C@H]2OCCCC[C@H](C)Oc3ccc(N(C)C)cc3C(=O)N([C@H](C)CO)C[C@@H]2C)cc1	2	102*!	-88*	51	21	-25	-14
Cc1ccc(-c2ccc3c(c2)O[C@H](CN(C)C(=O)Nc2ccccc2)[C@H](C)CN([C@H](C)CO)S3(=O)=O)cc1	5	x	-27	x	x	x	x
C[C@H]1CN([C@@H](C)CO)C(=O)c2cccc(NC(=O)Nc3ccc(C(F)(F)F)cc3)c2O[C@H]1CN(C)S(=O)(=O)c1ccc(F)cc1	26	77	-13	x	x	x	x
Cc1noc(C)c1S(=O)(=O)N(C)C[C@@H]1OCCCC[C@H](C)Oc2ccc(NS(=O)(=O)c3ccccc3)cc2C(=O)N([C@H](C)CO)C[C@H]1C	-14	x	-18	x	x	x	x
C/C=C/c1ccc([C@H]2[C@@H](CO)N3CCCCN(S(=O)(=O)c4ccc(OC)cc4)C[C@@H]23)cc1	13	95*	-15	111*	69	0	55*
COc1ccc(CN(C)C[C@H]2Oc3ccc(NS(=O)(=O)c4c(C)noc4C)cc3CC(=O)N([C@H](C)CO)C[C@@H]2C)cc1	8	106*	-28	83	50	2	15
C[C@H]1CN([C@@H](C)CO)S(=O)(=O)c2ccc(-c3ccc(F)cc3)cc2O[C@@H]1CN(C)Cc1cccc(F)c1	45	71	-24	x	x	x	x
CO[C@@H]1CN(C)C(=O)c2ccc(NC(=O)C3CCOCC3)cc2OC[C@@H](C)N(C(C)=O)C[C@@H]1C	x	x	14	x	x	x	x
CNC[C@@H]1Oc2c(NC(=O)C3CC3)cccc2C(=O)N([C@@H](C)CO)C[C@H]1C	x	-3	11	x	x	x	x
COc1ccc(S(=O)(=O)N2CC[C@H]3[C@H](CO)Nc4ccc(-c5ccccc5F)cc4[C@H]32)cc1	-4	42	-16	x	x	x	x
Cc1cccc(-c2ccc(C3[C@@H]4CN(C(=O)c5ccncc5)C[C@H]3N4)cc2)c1 (stereo not given in full)	-8	x	-9	x	x	x	x
CN1c2ccc(-c3cccc(F)c3)cc2[C@H]2[C@H](CCN2S(=O)(=O)c2cccc(F)c2)[C@H]1CO	2	85	26	x	x	x	x
CC=Cc1ccc2n(c1=O)C[C@H]1[C@H](CO)[C@@H](C(=O)NCCCN(C)C)[C@@H]2N1C(=O)c1ccccc1F (mixture of isomers)	-1	+	x	u	-5	9	-3
CC=Cc1ccc2n(c1=O)C[C@H]1[C@H](CO)[C@@H](C(=O)NCC(F)(F)F)N(CCc3ccccc3)[C@@H]21 (mixture of isomers)	3	70	1	x	x	x	x
CC(C)NC(=O)N(C)C[C@H]1Oc2cc(C#CC3CC3)ccc2S(=O)(=O)N([C@H](C)CO)C[C@H]1C	0	60	-12	x	x	x	x
COc1ccc(CN(C)C[C@@H]2OCCCC[C@@H](C)Oc3ccc(NS(=O)(=O)c4ccc(Cl)cc4)cc3C(=O)N([C@@H](C)CO)C[C@@H]2C)cc1	5	u	-35	u	58	30	107*
C[C@H](CO)N1C[C@H](C)[C@@H](CN(C)Cc2ccc(Cl)c(Cl)c2)Oc2ccc(NS(C)(=O)=O)cc2CC1=O	14	u	-13	115*	82	13	100*
COc1cccc(-c2ccc3c(c2)O[C@@H](CN(C)C(=O)C2CCC2)[C@H](C)CN([C@@H](C)CO)S3(=O)=O)c1	-4	110*	-54	97*	u	26	27*
C[C@H](CO)N1C[C@H](C)[C@@H](CN(C)C(=O)C2CCCCC2)Oc2cc(C#CCN(C)C)ccc2S1(=O)=O	3	x	-18	x	x	x	x
C[C@H](CO)N1C[C@H](C)[C@H](CN(C)CC2CC2)OCCCC[C@H](C)Oc2ccc(NC(=O)Nc3ccccc3)cc2C1=O	3	98*	-77	104*	63	16	17
CN1c2ccc(C#Cc3ccc(F)cc3)cc2[C@@H]2[C@@H](CCN2C(=O)CN2CCOCC2)[C@H]1CO	0	91	-34	x	x	x	x
